A word on the inhibition: it is the relative decrease from the control value, in per cent.

Assay [1] deals with T1, Serine/threonine-protein kinase TBK1 (Homo sapiens) (UniProt Q9UHD2).
T1 sequence (whole entry): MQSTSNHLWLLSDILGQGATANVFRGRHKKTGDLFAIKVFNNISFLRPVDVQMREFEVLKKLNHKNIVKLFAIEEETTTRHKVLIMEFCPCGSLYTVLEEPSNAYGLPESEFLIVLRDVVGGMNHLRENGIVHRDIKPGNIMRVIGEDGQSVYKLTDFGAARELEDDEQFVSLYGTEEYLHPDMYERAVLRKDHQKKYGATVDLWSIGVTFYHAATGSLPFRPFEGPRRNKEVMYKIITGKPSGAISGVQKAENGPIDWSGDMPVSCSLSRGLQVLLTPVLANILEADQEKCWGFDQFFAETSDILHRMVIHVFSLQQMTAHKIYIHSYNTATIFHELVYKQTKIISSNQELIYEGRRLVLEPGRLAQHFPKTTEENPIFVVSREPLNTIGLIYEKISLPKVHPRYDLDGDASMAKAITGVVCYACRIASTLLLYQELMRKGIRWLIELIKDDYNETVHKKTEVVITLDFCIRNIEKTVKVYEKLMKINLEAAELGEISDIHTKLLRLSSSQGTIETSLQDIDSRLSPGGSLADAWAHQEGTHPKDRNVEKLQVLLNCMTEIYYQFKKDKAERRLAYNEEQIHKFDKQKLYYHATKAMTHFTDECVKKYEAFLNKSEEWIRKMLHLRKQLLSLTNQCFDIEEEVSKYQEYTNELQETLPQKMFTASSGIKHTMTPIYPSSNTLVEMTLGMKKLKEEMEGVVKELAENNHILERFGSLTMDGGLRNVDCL
Particulars: at 1 µM.

Assay [2] has as its target T2, Testis-specific serine/threonine-protein kinase 1 (Homo sapiens) (UniProt Q9BXA7).
T2 sequence (whole entry): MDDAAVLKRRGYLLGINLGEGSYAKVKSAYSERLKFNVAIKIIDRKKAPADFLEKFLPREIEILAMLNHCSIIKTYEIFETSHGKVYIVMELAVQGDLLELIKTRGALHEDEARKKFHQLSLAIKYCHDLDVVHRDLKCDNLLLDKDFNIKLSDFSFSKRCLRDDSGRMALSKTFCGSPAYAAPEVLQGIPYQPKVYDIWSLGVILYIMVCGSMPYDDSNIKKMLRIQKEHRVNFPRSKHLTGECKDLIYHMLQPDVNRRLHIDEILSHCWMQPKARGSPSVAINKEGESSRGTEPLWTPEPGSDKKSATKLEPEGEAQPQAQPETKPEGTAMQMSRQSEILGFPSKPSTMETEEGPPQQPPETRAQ
Particulars: at 0.1 µM.

Assay [3] deals with T2, Testis-specific serine/threonine-protein kinase 1 (Homo sapiens). Particulars: at 1 µM.
Assay [4] addresses T3, Testis-specific serine/threonine-protein kinase 2 (Homo sapiens) (UniProt Q96PF2).
T3 sequence (whole entry): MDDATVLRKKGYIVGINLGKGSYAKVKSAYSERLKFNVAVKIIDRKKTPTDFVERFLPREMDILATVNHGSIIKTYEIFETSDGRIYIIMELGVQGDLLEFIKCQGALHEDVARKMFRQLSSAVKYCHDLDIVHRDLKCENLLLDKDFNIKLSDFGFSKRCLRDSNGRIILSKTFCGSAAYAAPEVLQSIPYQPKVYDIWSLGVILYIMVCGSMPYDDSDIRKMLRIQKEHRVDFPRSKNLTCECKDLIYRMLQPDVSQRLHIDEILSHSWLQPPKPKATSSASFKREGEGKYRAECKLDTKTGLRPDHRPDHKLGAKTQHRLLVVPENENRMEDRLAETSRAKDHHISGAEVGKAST
The following applies: at 0.1 µM.

The target of assay [5] is T3, Testis-specific serine/threonine-protein kinase 2 (Homo sapiens). Particulars: at 1 µM.
The target of assay [6] is Casein kinase I isoform alpha (Homo sapiens) (UniProt P48729). The following applies: at 0.1 µM.
For assay [7] the target is unchanged. The following applies: at 1 µM.
Assay [8] deals with Casein kinase I isoform gamma-1 (Homo sapiens) (UniProt Q9HCP0). Particulars: at 0.1 µM.
For assay [9] the target is unchanged. The following applies: at 1 µM.
Assay [10] deals with Casein kinase I isoform gamma-2 (Homo sapiens) (UniProt P78368). The following applies: at 0.1 µM.

Several values for one entry are separate records, joined by “and”; a condition that tells them apart may be missing. Equal entries are not always repeated.

Chain of Casein kinase I isoform gamma-2 (Homo sapiens) (P78368 whole entry, looked up, canonical isoform): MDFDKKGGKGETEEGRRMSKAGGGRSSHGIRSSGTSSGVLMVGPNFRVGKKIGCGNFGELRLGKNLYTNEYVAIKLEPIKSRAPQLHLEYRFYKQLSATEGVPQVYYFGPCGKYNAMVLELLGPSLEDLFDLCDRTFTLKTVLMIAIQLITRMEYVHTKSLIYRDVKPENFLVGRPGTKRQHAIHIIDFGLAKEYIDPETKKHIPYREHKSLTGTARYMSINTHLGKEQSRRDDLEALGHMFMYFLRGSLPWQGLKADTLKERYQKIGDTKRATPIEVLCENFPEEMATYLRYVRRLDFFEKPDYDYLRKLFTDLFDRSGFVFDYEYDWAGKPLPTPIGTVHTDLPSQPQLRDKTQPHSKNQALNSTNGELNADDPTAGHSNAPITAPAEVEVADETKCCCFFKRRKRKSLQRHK
Chain of Casein kinase I isoform alpha (Homo sapiens) (P48729 2-337 limits assumed): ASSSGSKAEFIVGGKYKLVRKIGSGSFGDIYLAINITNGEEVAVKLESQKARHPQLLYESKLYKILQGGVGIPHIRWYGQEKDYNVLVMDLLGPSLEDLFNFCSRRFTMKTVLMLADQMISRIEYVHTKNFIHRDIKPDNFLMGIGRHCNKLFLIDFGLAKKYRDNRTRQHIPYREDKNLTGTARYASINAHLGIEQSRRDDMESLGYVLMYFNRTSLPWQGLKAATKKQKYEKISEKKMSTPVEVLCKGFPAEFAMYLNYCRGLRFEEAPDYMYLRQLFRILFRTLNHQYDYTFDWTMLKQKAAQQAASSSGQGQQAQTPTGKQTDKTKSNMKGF
Chain of Casein kinase I isoform gamma-1 (Homo sapiens) (Q9HCP0 whole entry, looked up, canonical isoform): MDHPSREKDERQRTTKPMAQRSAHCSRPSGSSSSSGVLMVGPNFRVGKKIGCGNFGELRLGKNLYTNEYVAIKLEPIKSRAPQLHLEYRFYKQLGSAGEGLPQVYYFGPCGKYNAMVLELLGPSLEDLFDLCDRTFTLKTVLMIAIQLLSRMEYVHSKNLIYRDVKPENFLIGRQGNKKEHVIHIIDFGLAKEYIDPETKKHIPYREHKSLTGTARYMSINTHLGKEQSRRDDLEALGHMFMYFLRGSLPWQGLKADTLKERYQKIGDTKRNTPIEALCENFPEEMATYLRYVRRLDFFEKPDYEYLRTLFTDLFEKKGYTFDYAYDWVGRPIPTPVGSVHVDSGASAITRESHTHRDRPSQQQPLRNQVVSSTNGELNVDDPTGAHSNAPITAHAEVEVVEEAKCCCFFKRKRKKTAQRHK

With `CC1=C(C(=O)Nc2ccc3[nH]nc(C)c3c2)C(c2ccc(C(F)(F)F)cc2)CC(=O)N1` (stereo not given), the inhibition in assay [1] was 3.52%; in [2], 1.88%; in assay [3], 0.25%; in assay [4] it was 1.4%; in [5], -4.29%; in [6], 2.09%. Moreover, the inhibition is 3.07% in [7], 1.96% in assay [8], 3.62% in assay [9] and 1.19% in [10].
Take `CCS(=O)(=O)c1ccc(OC)c(Nc2ncc(-c3cccc(F)c3)o2)c1`: the inhibition was determined as 11.5% in assay [1]; 6.42% in assay [2]; 5.86% in assay [3]; 3.41% in assay [4]; 3.46% in assay [5]; 5.47% in assay [6]. Besides, the inhibition in assay [7] came to 7.11%; in [8], 4.64%; in [9] it was 5.04%; in assay [10] it was 3.91%.
`Cc1cc(O)cc(C)c1/C=C/c1cncc(C(N)=O)c1`: the inhibition in [1] was 1.71%; in [2], 0.78%; in assay [3], 0.81%; in assay [4] it was 0.45%; in assay [5] it was -0.39%; in assay [6], -2.11%. The inhibition was 2.52% in assay [7], 2.23% in assay [8], 3.19% in [9] and 1.83% in assay [10].
With `CN1CCC(C(=O)Nc2n[nH]c3nc(-c4ccc(O)cc4)c(Br)cc23)CC1`, the inhibition is 6.1% and 2.08% in [1]; 5.11% and 0.23% in assay [2]; 7.56% and 2.61% in assay [3]; 3.45% and 1.03% in assay [4]; 5.78% and 1.94% in assay [5]; 2.56% and 1.97% in [6]. Also, the inhibition was 5.54% and 3% in [7]; 0.95% and 1.75% in assay [8]; 4.18% and 2.3% in assay [9]; 1.05% and 1.85% in assay [10].
For the molecule `CCCNc1cccc(-n2ncc3c(N/N=C/c4ccncc4)ncnc32)c1`, the inhibition in assay [1] stood at 20.2%; in assay [2] it was 1.42%; in assay [3], 6.17%; in assay [4] it was 0.21%; in [5], 3.17%; in assay [6], 0.14%. Also, the inhibition turned out to be 1.89% in [7], 0.84% in [8], 1.57% in [9] and 1.79% in assay [10].
`Nc1nonc1-c1nc2cnccc2n1C1CC1`: the inhibition in assay [1] is 15.3% and 9%; in assay [2] it was 3.32% and 4.38%; in assay [3] it was 14.5% and 17.5%; in assay [4], 1.12% and 1.1%; in assay [5], -1.21% and 1.4%; in assay [6] it was 6.95% and 4.09%. Besides, the inhibition in [7] is 6.23% and 9.54%; in [8] it was 3.2% and -1.18%; in assay [9], 3.96% and -0.27%; in assay [10] it was 1.76% and -1.82%.
As to `O=C(Nc1n[nH]c2nnc(-c3cccnc3)cc12)C1CC1`, the inhibition in assay [1] is 1.3%; in assay [2] it was 0.18%; in [3], 1.92%; in [4], -0.11%; in [5], 0.95%; in [6], -0.76%. In addition, the inhibition in [7] was -2.19%; in assay [8], -0.63%; in assay [9], 0.33%; in assay [10], -0.76%.
Turning to `NS(=O)(=O)c1ccc(N/N=C2\C(=O)Nc3cccc(CCc4ccncc4)c32)cc1`, the inhibition in [1] is 4.17%; in assay [2], 2.49%; in [3], 1.9%; in assay [4], 0.54%; in assay [5], 1.32%; in assay [6] it was 1.84%. In addition, the inhibition in assay [7] is -0.19%; in assay [8], 0.44%; in [9], 0.85%; in [10], 0.15%.
In the case of `NS(=O)(=O)c1ccc(N/N=C2\C(=O)Nc3ccc(C(=O)NCc4ccncc4)cc32)cc1`, the inhibition in assay [1] is 44%; in assay [2], 5.34%; in [3] it was 20.7%; in [4], 2.55%; in assay [5], 2.67%; in [6], 1.19%. Also, the inhibition came out at 2.77% in assay [7], 2.33% in [8], 4.19% in assay [9] and 1.94% in assay [10].
Consider `CN(c1ccc(NC(=O)NCCN2CCOCC2)cc1)c1ccnc(Nc2ccc(CS(C)(=O)=O)cc2)n1`, for which the inhibition in assay [1] came to 4.49%; in assay [2], 4.48%; in assay [3] it was 5.87%; in assay [4], 4.78%; in assay [5] it was 3.15%; in assay [6] it was 1.71%. In addition, the inhibition in assay [7] is 2.52%; in assay [8] it was 2.63%; in [9], 3.24%; in assay [10], 3.34%.
Regarding `NC(=O)c1ccc2c(-c3ccnc(NCCCO)n3)c(-c3ccc(F)cc3)nn2c1`, the inhibition in assay [1] worked out at 4.69%; in [2] it was 3.95%; in assay [3], 3.68%; in assay [4], 2.67%; in [5] it was 2.23%; in assay [6] it was 25.3%. Also, the inhibition in [7] came to 67.6%; in assay [8] it was 7.1%; in assay [9], 19.8%; in assay [10] it was 5.87%.
As for `N#Cc1cccc(Nc2ncc(-c3ccccc3)o2)c1`, the inhibition in assay [1] stood at 3.86%; in [2], 3.9%; in [3], 5.55%; in [4] it was 2.41%; in assay [5] it was 4.88%; in [6], 1.55%. Also, the inhibition was 0.38% in assay [7], 1.61% in assay [8], 3.03% in assay [9] and 1.82% in assay [10].
On to `CCn1c(-c2nonc2N)nc2cncc(C(=O)NCCNC)c21`, for which the inhibition was found to be 9.32% in assay [1]; 7.08% in assay [2]; 32.1% in assay [3]; 2.36% in assay [4]; 1.74% in assay [5]; 4.37% in assay [6]. Besides, the inhibition came to 4.77% in [7], 4.39% in [8], 5.89% in assay [9] and 3.81% in assay [10].
In the case of `CC(C)c1ccc(-c2cc(-c3c[nH]nc3-c3ccccn3)ccn2)cc1`, the inhibition was -0.11% in assay [1]; 0.45% in assay [2]; 0.81% in assay [3]; -0.82% in assay [4]; -1.06% in [5]; 3.57% in assay [6]. Besides, the inhibition in assay [7] was 9.88%; in assay [8], 0.64%; in assay [9] it was 2.41%; in assay [10] it was 0.19%.
For `COc1cccc(Nc2nccc(-c3cnn4ncccc34)n2)c1`, the inhibition came out at 22.9% in assay [1]; 2.07% in assay [2]; 12.8% in [3]; 0.21% in assay [4]; 0.62% in assay [5]; 14.9% in assay [6]. Also, the inhibition stood at 48% in [7], 2.61% in assay [8], 20.5% in assay [9] and 4.45% in [10].
